Each structure is given as a SMILES string. This is part of a sample that, as a whole, favours compounds with a hit. Of some 83,000 tested, about 20% had one in any assay.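 Testing used 96-well plates and a 48-hour single-concentration exposure. Example: -40 means 40% of the starting cells died.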 Unmarked numbers belong to inactive results. Active and inactive are the calls of the source. Rule for the calls: active = growth percent below 10; inactive = the rest.

This assay deals with HL-60(TB) leukemia. The experiment in a line: NCI-60 one-dose screen, 48 h (100 = growth as untreated, 0 = no growth, -100 = all killed). Particulars: 10 µM unless noted.
Turning to `CC/C=C\C[C@H](O)C/C=C1/C(=O)C=C[C@@H]1C/C=C\CCCC(=O)NC`, the growth is -27.2% (active). Consider `COc1ccc(-c2cc(-c3cccnc3)nc3sc(C(=O)Nc4ccccc4)c(N)c23)cc1OC`, for which the growth is 60.2%. With `CN(C)c1ccc(/C=C(\C#N)c2cc3ccccc3n2C)cc1` the figure was 2.69% (active). With `CCCCCCNC(=O)Oc1ccc(/C(=C(/C)Cc2ccc(OC)cc2)c2ccc(OCCN(C)C)cc2)cc1` the figure was 47.4%. For the compound `O=C(N/N=C/c1ccccc1O)C(=O)Nc1ccc(F)cc1`, the growth was 29.6%. For `c1ccc(CCSc2ncnc3nc[nH]c23)cc1`, the growth is 74.7%. With `Nc1nc2c(c(-c3nc(N)nc4c3CCc3ccccc3-4)n1)CCc1ccccc1-2` the figure was 105%; with `O=C(CBr)CN1C(=O)c2ccccc2C1=O`, 103%; with `COc1ccc(NC(=O)c2ccc(/C=C/C(=O)c3ncc[nH]3)cc2)cc1`, 33.6%. Regarding `COc1ccc(C2CC(c3cc(OC)c(OC)c(OC)c3)=NO2)cc1OCCCCOc1cc2c(cc1OC)C(=O)N1CCC[C@H]1C=N2` (stereo not given in full), the growth is 34%. For `Cc1cc(C(O)(c2ccc(Nc3ccccc3)cc2)c2ccc(Nc3ccc(S(=O)(=O)O)cc3)cc2)ccc1N` (stereo not given), the growth is -7.9% (active). With `COc1ccc(/C=C/c2nc3ccccc3nc2/C=C/c2ccc(OC)cc2)cc1` the figure was 105%; with `Cc1cc(=O)oc2cc(Oc3nc(-c4ccccc4)cn4c(-c5ccccc5)cnc34)ccc12`, 85.2%; with `N#Cc1c(N)nc2c(c(-c3ccc(Cl)cc3)nn2-c2ccccc2)c1C#N`, 98.9% [100 µM].

On to `Oc1ccc(Cl)cc1-c1cc(-c2ccc(F)cc2)n[nH]1`, for which the growth was 74.9%. Take `CC1OC(n2c3ccccc3c3c4c(c5c6ccccc6[nH]c5c32)C(=O)N(CCN2CCOCC2)C4=O)CC(O)C1O` (stereo not given): the growth is 24.3%. `O=CN1N=C(c2cccc(Nc3ccnc4cc(Cl)ccc34)c2)CC1c1ccc(Cl)cc1` (stereo not given): the growth is -4.94% (active). With `Cc1[nH]c(N=Nc2ccccc2)nc1N=Nc1ccccc1`, the growth is 8.83% (active). `Cc1ccc([N+](=O)[O-])cc1NC(=O)Nc1cccc(F)c1`: the growth was 58.7%. As to `CCC(C)(O)Cc1ccc(Cl)cc1` (stereo not given), the growth is 96%. Take `O=c1[nH]c(CN2CCN(c3cccc(Cl)c3)CC2)nc2cc(Cl)ccc12`: the growth is 116%. The same measure for `Cc1cc(O)cc(O)c1N=NC1=NCCS1`: 105%. In the case of `NNc1nc(-c2cccnc2)nc2c1sc(=S)n2-c1ccccc1`, the growth is 77.1%. For `C#CCOc1ccc(C2=NN(CC3CC3)C3N=C(Cl)c4ncn(CC5CC5)c4N23)cc1OCC#C` (stereo not given), the growth was 99.1%. Regarding `O=S(=O)(Nc1cc(Cl)ccc1Cl)c1ccc(-c2cnc(C3CC3)o2)cc1`, the growth is 0.302% (active).

The values are drawn from PubChem BioAssay (NCI).
